For 16 compounds, Inhibition results are on record in ChEMBL document CHEMBL4513145, “CO-ADD screening of Biotechnology Research Centre (C.R.B.t) (Algeria) compounds”.

Each structure is given as a SMILES string. Where “and” joins values, the source holds several entries; their conditions need not be identical. Equal entries are not always repeated. Results with a measured potency or affinity are listed apart.

Assay [1] has as its system Staphylococcus aureus. The note with it: Concentration 32 ug.mL-1, ASSAY_TEST Inhibition of Bacterial Growth, detection method Absorption (OD600), MEDIA CAMHB, plate type 384well, NBS, CORNING #3640, time 18 hr.
Assay [2] relates to Escherichia coli. The note with it: Concentration 32 ug.mL-1, ASSAY_TEST Inhibition of Bacterial Growth, detection method Absorption (OD600), MEDIA CAMHB, plate type 384well, NBS, CORNING #3640, time 18 hr.

By Inhibition is commonly meant the drop in the measured response relative to a control, in per cent. Turning to `O=C(OCc1ccccc1)N1CC(Cc2ccccc2)C(O)O1` (configuration not stated), the Inhibition is 13.58% in assay [1] and -3.12% in assay [2].
In the case of `CCCCCCCC1CN(S(=O)(=O)c2ccc(C)cc2)N(S(=O)(=O)c2ccc(C)cc2)C1O` (configuration not stated), the figures for the Inhibition in assay [1] and in assay [2] were 7.71% and -1.55%, respectively.
For `CC1C(O)N(C(=O)OC(C)(C)C)N(S(=O)(=O)c2ccc([N+](=O)[O-])cc2)C1C` (configuration not stated), the figures for the Inhibition in assay [1] and in assay [2] were 14.48% and -1.81%, respectively.
The corresponding values for `CC(C)(C)OC(=O)N1C(O)C2CCCC2N1S(=O)(=O)c1ccc([N+](=O)[O-])cc1` (configuration not stated) are -6.71% and -4.07%.
In the case of `CC1CN(S(=O)(=O)c2ccc([N+](=O)[O-])cc2)N(C(=O)OC(C)(C)C)C1=O` (configuration not stated), the Inhibition in assay [1] (32 ug/mL) was 12.53% and 22.23% and 12.31%; in assay [2] (32 ug/mL), -2.77% and -4.85% and -5.54%.
On to `O=C(OCc1ccccc1)N1OC(O)C2CCCCC21` (configuration not stated), for which the Inhibition in assay [1] is reported as 6.89%; in assay [2], -5.21%.
As for `CC(C)(C)OC(=O)N1C(O)C(Cc2ccccc2)CN1S(=O)(=O)c1ccc([N+](=O)[O-])cc1` (configuration not stated), the Inhibition in assay [1] (32 ug/mL) is 11.9% and 5.44% and 15.35%; in assay [2] (32 ug/mL), 1.32% and -2.18% and -0.91%.
For `Cc1ccc(S(=O)(=O)N2CC(Cc3ccccc3)C(=O)N2S(=O)(=O)c2ccc(C)cc2)cc1` (configuration not stated), the Inhibition in assay [1] (32 ug/mL) is -1.12% and 2.54%; in assay [2] (32 ug/mL) it was -8.26% and -4.89%.
Regarding `CC1CN(C(=O)OCc2ccccc2)OC1=O` (configuration not stated), the Inhibition in assay [1] (32 ug/mL) is 5.54% and 4.49% and 4.77%; in assay [2] (32 ug/mL), -4.89% and -2.17% and -2.01%.
For `Cc1ccc(S(=O)(=O)N2CC(C)C(=O)N2S(=O)(=O)c2ccc(C)cc2)cc1` (configuration not stated), the Inhibition in assay [1] (32 ug/mL) was 12.43% and 4.65%; in assay [2] (32 ug/mL) it was -5.27% and -6.97%.
As to `CCCCCCCC1CN(S(=O)(=O)c2ccc(C)cc2)N(C(=O)OC(C)(C)C)C1O` (configuration not stated), the Inhibition in assay [1] is listed as 6.71%; in assay [2] it was -7.16%.
Consider `CC1CN(S(=O)(=O)c2ccc([N+](=O)[O-])cc2)N(C(=O)OC(C)(C)C)C1O` (configuration not stated), for which the Inhibition in assay [1] is 60.53%; in assay [2], -0.56%.
Regarding `O=C1ON(C(=O)OCc2ccccc2)CC1Cc1ccccc1` (configuration not stated), the Inhibition in assay [1] (32 ug/mL) is 5.51% and 8.05%; in assay [2] (32 ug/mL), -4.21% and -4.06%.
Take `CC(C)(C)OC(=O)N1C(=O)C(Cc2ccccc2)CN1S(=O)(=O)c1ccc([N+](=O)[O-])cc1` (configuration not stated): the Inhibition in assay [1] (32 ug/mL) was 9.07% and 7.14% and -8.81%; in assay [2] (32 ug/mL), -5.13% and -6.6% and -4.72%.
Consider `CC1CN(C(=O)OCc2ccccc2)OC1O` (configuration not stated), for which the Inhibition in assay [1] is listed as 2.79%; in assay [2], -4.78%.
Regarding `CCCCCCCC1CN(S(=O)(=O)c2ccc(C)cc2)N(C(=O)OC(C)(C)C)C1=O` (configuration not stated), the Inhibition in assay [1] is given as 0.71%; in assay [2], -11.74%.
